# Activity calls are given as the source filed them. How the source made its calls: active means hit-call score of the fitted dose curve at least 0.9, where 1 is the maximum; inactive means score below 0.9.
# Experiment: ATG_M_06_CIS: Attagene CIS-FACTORIAL HepG2 Assay for M06 Transcription Factor (Internal Marker) (AID 2282950)
# Details: HepG2 Attagene CIS-FACTORIAL M06 internal marker reporter; actives raise or lower the signal
# Method: ATG_CIS is a cell-based, multiplexed-readout assay that uses HepG2, a human liver cell line, with measurements taken at 24 hours after chemical dosing in a 24-well plate.ATG_M_06_CIS is one of 52 assay component(s) measured or calculated from the ATG_CIS assay. It is designed to make measurements of mRNA induction, a form of inducible reporter, as detected with fluorescence intensity signals by Reverse transcription polymerase chain reaction (RT-PCR) and Capillary electrophoresis technology.Data from the assay component ATG_M_06_CIS was analyzed into 1 assay endpoint. This assay endpoint, ATG_M_06_CIS, was analyzed with bidirectional fitting relative to DMSO as the negative control and baseline of activity. Using a type of inducible reporter, measures of mRNA for gain or loss-of-signal activity can be used to understand the background control at the transcription factor-level as they relate to the gene . Furthermore, this assay endpoint can be referred to as a secondary readout, because this assay has produced multiple assay endpoints where this one serves a background control function. To generalize the intended target to other relatable targets, this assay endpoint is annotated to the background measurement intended target family, where the subfamily is internal marker.
# Human liver HepG2 cells are transiently transfected with multiple reporter transcription units (MRTUs) in 6-well plates using FuGene 6 reagent (Roche; 3 ml FuGene/1 mg DNA). The MRTU constructs are regulated by a cis-regulating element (promoter). […] A major difference between the CIS and TRANS system is that in CIS activities of endogenous TFs are measured, whereas the TRANS assay evaluates changes in activities of exogenous, chimeric NR-Gal4 proteins. […] At the end of 24 hour incubation, total RNA was isolated using TriZol reagent (Invitrogen). The isolated RNA is then reverse-transcribed using oligo(dT) primer and Mo-MLV reverse transcriptase (Invitrogen) with DNAse I (Ambion) treatment for 30 min. The one-tenth of the produced cDNA was amplified by PCR using Taq DNA polymerase (Invitrogen) and two reporter sequence-specific primers. The PCR products were fluorescently labeled by primer extension with 6-arboxyfluorescein (6-FAM) 5'-labeled reporter sequence-specific primer (2 min at 95 C, 20 s at 68 C and 10 min at 72 C) and these products were digested with 5U of HpaI (New England Biolabs) for 2h at 37 C. The fragments were purified using Qiaquick PCR columns (Qiagen), analyzed on an ABI 3130xL genetic analyzer (Applied Biosystems) with peak positions identified by using a set of X-rhodamine (ROX)-labeled MapMarker1000 molecular weight standards (BioVentures). The raw capillary electrophoresis data was processed using Attagraph software (Attagene).
row,SMILES,outcome
1,[N-]=[N+]=[N-],inactive
2,Cc1ccc(N)cc1N,inactive
3,c1ccc(OP(Oc2ccccc2)Oc2ccccc2)cc1,inactive
4,CC(Cl)CN(C)C (stereo not given),inactive
5,ClC(Cl)(Cl)c1ccccc1,inactive
6,CCN(CC)C1CCCCC1,inactive
7,OCC(F)(F)OC(F)(F)C(F)(F)OC(F)(F)C(F)(F)OC(F)(F)F,inactive
8,CCCCOCCOP(=O)(OCCOCCCC)OCCOCCCC,inactive
9,O=P(OCC(Br)CBr)(OCC(Br)CBr)OCC(Br)CBr (stereo not given),inactive
10,CCOP(=O)(O)C(N)=O,inactive
11,CO/N=C(/C(=O)OC)c1ccccc1COc1ccccc1C,inactive
12,CCOC(=O)c1ccccc1N,inactive
13,O=C(O)C1C(C(=O)O)C2(Cl)C(Cl)=C(Cl)C1(Cl)C2(Cl)Cl (stereo not given),inactive
14,COC(=O)C(F)(F)C(F)(F)OC(F)(C(F)(F)F)C(F)(F)OC(F)=C(F)F (stereo not given),inactive
15,CSC(C)(C)C=NO,inactive
16,Cc1c([N+](=O)[O-])cc2c(c1[N+](=O)[O-])C(C)(C)CC2(C)C,inactive
17,CCCCc1ccc(O)cc1,inactive
18,CC(C)(C)c1ccccc1OP(=O)(Oc1ccccc1)Oc1ccccc1,inactive
19,CC(C)(C)N(NC(=O)c1ccc(Cl)cc1)C(=O)c1ccccc1,inactive
20,CCOP(=S)(OCC)SCn1nnc2ccccc2c1=O,inactive

row,SMILES,outcome
1,OCC(F)(F)OC(F)(F)C(F)(F)OC(F)(F)C(F)(F)OC(F)(F)CO,inactive
2,CCCCCCCc1ccc(O)cc1,inactive
3,CCOP(=S)(NC(C)C)Oc1ccccc1C(=O)OC(C)C (stereo not given),inactive
4,CC(=O)CCc1ccc2c(c1)OCO2,inactive
5,FC(F)(F)C(F)(C(F)(F)F)C(F)(F)C(F)(F)CC1CO1 (stereo not given),inactive
6,NNC(N)=S,inactive
7,N#Cc1ccc(O)cc1,inactive
8,CCCCN(CCCC)SN(C)C(=O)Oc1cccc2c1OC(C)(C)C2,inactive
9,CC(Cl)(Cl)C(=O)O,inactive
10,O=C(O)C=CC(F)(C(F)(F)F)C(F)(F)F,inactive
11,CCOP(=S)(S)OCC,inactive
12,COCCOCCO,inactive
13,c1nc[nH]n1,inactive
14,ClC(Cl)c1ccccc1,inactive
15,CC(Cc1ccc(OCC(=O)O)cc1)NCC(O)c1csc(C(F)(F)F)n1 (stereo not given),inactive
16,O=[N+]([O-])c1cc(Cl)ccc1Cl,inactive
17,COP(=O)(O)OC,inactive
18,O=S1(=O)OCC2C(CO1)C1(Cl)C(Cl)=C(Cl)C2(Cl)C1(Cl)Cl (stereo not given),inactive
19,COP(N)(=S)OC,inactive
20,O=C(O)CF,inactive

# Reference: PubChem BioAssay (EPA / NIEHS)
